Bioassay records as filed in PubChem.
A selection: hits, their analogues and other compounds. The true share with any hit is near 1.7%.
EBNA-1 inhibitor = blocks EBNA-1 binding to DNA; EBNA-1 DNA binding, fluorescence polarization; inhibition, % at 14.8 µM; actives 0.34% (n = 300,000); AID 1950; in the data active = inhibition above about 28%
ZTA counter = blocks Epstein-Barr virus ZTA, an EBNA-1 counter-screen; inhibition, % at 11 µM; actives 0.15% (n = 320,000); ZTA-DNA binding, fluorescence polarization; in the data active = inhibition above about 33%
Target sequence (P03206 whole entry, looked up): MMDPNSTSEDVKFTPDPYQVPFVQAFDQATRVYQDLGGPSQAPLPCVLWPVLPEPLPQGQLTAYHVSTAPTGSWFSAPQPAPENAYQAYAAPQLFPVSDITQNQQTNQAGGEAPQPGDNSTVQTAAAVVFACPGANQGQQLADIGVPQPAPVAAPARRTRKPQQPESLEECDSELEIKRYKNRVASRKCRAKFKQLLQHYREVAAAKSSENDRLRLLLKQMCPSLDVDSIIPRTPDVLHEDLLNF
LYPLA1 counter = counter-screen for PME1 inhibitors: inhibitors of human LYPLA1. inhibition, % at 5.9 µM. AID 2174. actives 0.16% (n = 320,000). recombinant LYPLA1, FP-Rh probe fluorescence polarization;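 active = inhibition above the mean of all tested compounds plus 3 SD, set per campaign, cut at about 14% in these data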;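 also: inhibitors block serine hydrolase probe labeling of LYPLA1 so polarization falls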
GSTO1 inh = counter-screen for RBBP9 inhibitors: inhibitors of human GSTO1 | actives 1.1% (n = 300,000) | P78417 | AID 1974 | recombinant GSTO1, activity-based probe fluorescence polarization | inhibition, % at 5.96 µM;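 active = inhibition above the campaign mean inhibition plus 3 SD, cut at about 35% in these data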
PAD4 FP inh = PAD4 (human) enzyme inhibition; Q9UM07; actives 0.41% (n = 330,000); inhibition, % at 6.36 µM; AID 485272; recombinant PAD4, RCA probe fluorescence polarization;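 active = percent inhibition above a cutoff equal to the mean of all tested compounds plus 3 SD, cut at about 15% in these data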
LYPLA2 counter = LYPLA2 (human) inhibition in PME1 counter-screen | O95372 | recombinant LYPLA2, FP-Rh probe fluorescence polarization | inhibition, % at 5.9 µM | actives 0.38% (n = 320,000);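 active = inhibition above the screen-wide mean plus 3 SD, limit set per campaign, cut at about 26% in these data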
Target sequence (O95372 whole entry, looked up): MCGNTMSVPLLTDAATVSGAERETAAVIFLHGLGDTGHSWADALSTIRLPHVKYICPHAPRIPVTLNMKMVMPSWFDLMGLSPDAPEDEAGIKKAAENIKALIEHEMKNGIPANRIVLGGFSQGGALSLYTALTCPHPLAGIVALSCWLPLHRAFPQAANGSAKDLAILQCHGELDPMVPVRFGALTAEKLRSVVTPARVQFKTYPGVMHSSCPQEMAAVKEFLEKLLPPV
LYPLA2 conf = LYPLA2 (human) inhibition, confirmation counter-screen; shares compounds with LYPLA2 counter; inhibition, % at 5.9 µM; recombinant LYPLA2, FP-Rh probe fluorescence polarization; actives 72% (n = 1,100);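 active = mean inhibition across replicates above the hit cutoff set in the primary screen, cut at about 26% in these data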;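 also: blocked labeling of the enzyme by serine hydrolase FP-Rh probe lowers polarization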
LYPLA2 gel ABPP = blocks human acyl-protein thioesterase 2 in gel ABPP | rhLYPLA2 in mouse brain proteome, gel ABPP FP-Rh | shares compounds with LYPLA2 counter | actives 30% (n = 150) | inhibition, % at 20 µM;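 active = inhibition of LYPLA2 enzyme probe labeling above about 50%, limit read from the data; inactive = inhibition below that limit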;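 also: loss of FP-Rh probe labeling of the LYPLA2 gel band measured as band density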
A number is an active result.

CC(=O)N1c2ccc(S(=O)(=O)NCCC(=O)N3CCC(C)CC3)cc2CC1C (stereo not drawn) was read as EBNA-1 inhibitor inactive, ZTA counter inactive, LYPLA1 counter inactive, GSTO1 inh inactive, PAD4 FP inh inactive and LYPLA2 counter inactive.
N#Cc1ccc(COC(=O)c2cnc3ccccc3n2)cc1 was read as EBNA-1 inhibitor inactive, ZTA counter inactive, LYPLA1 counter inactive, GSTO1 inh inactive, PAD4 FP inh inactive, LYPLA2 counter 27 and LYPLA2 conf 27.
COc1ccc(-c2cc(C3CCN(c4ccc(C(C)=O)cc4[N+](=O)[O-])CC3)[nH]n2)cc1 was read as EBNA-1 inhibitor inactive, ZTA counter inactive, LYPLA1 counter inactive, GSTO1 inh inactive, PAD4 FP inh inactive, LYPLA2 counter 37 and LYPLA2 conf 42.
CC(=O)c1ccc(N(CC(=O)NC2CCCC2)C(=O)CNC(=O)c2ccco2)cc1 was read as EBNA-1 inhibitor inactive, ZTA counter inactive, LYPLA1 counter inactive, GSTO1 inh inactive, PAD4 FP inh inactive and LYPLA2 counter inactive.
Screening Cc1ccc(C)c(NC(=O)C2CCN(C(=O)c3cccs3)CC2)c1 returned EBNA-1 inhibitor inactive, ZTA counter inactive, LYPLA1 counter inactive, GSTO1 inh inactive, PAD4 FP inh inactive and LYPLA2 counter inactive.
Cc1cccc(N/C=C/c2onc(C)c2[N+](=O)[O-])c1 was read as EBNA-1 inhibitor inactive, ZTA counter inactive, LYPLA1 counter inactive, GSTO1 inh inactive, PAD4 FP inh inactive and LYPLA2 counter inactive.
Screening O=C(COC(=O)c1nc(Cl)ccc1Cl)c1ccccc1Cl returned EBNA-1 inhibitor inactive, ZTA counter inactive, LYPLA1 counter inactive, GSTO1 inh inactive, PAD4 FP inh inactive and LYPLA2 counter inactive.
`COc1cc(NC(=O)CN2C(=O)COc3ccc(S(=O)(=O)N4CCCC4)cc32)cc(OC)c1` gave EBNA-1 inhibitor inactive, ZTA counter inactive, LYPLA1 counter inactive, GSTO1 inh inactive, PAD4 FP inh inactive and LYPLA2 counter inactive.
`Cc1cc(C)cc(NC(=O)CN2C(=O)COc3ccc(S(=O)(=O)N4CCCC4)cc32)c1` gave EBNA-1 inhibitor inactive, ZTA counter inactive, LYPLA1 counter inactive, GSTO1 inh inactive, PAD4 FP inh inactive, LYPLA2 counter 37 and LYPLA2 conf 33.
For O=S(=O)(c1ccc(NCc2ccccc2)cc1)N1CCOCC1 the results were EBNA-1 inhibitor inactive, ZTA counter inactive, LYPLA1 counter inactive, GSTO1 inh inactive, PAD4 FP inh inactive and LYPLA2 counter inactive.
Screening CCCOc1ccc(N2C(=O)CC(N3CCN(c4ccc([N+](=O)[O-])cc4)CC3)C2=O)cc1 (stereo not drawn) returned EBNA-1 inhibitor inactive, ZTA counter inactive, LYPLA1 counter inactive, GSTO1 inh inactive, PAD4 FP inh inactive, LYPLA2 counter 35 and LYPLA2 conf 36.
`Cc1ccc(C(=O)Nc2ccc(N3CCN(C(=O)c4cccs4)CC3)cc2)c(Cl)c1` gave EBNA-1 inhibitor inactive, ZTA counter inactive, LYPLA1 counter inactive, GSTO1 inh inactive, PAD4 FP inh inactive, LYPLA2 counter 47 and LYPLA2 conf 46.
`COc1ccc(C(=O)NC(=S)Nc2ccc(CN3CCOCC3)cc2)cc1` gave EBNA-1 inhibitor inactive, ZTA counter inactive, LYPLA1 counter inactive, GSTO1 inh inactive, PAD4 FP inh inactive and LYPLA2 counter inactive.
For Cc1cccc(-c2noc(CCCC(=O)Nc3ccc(C(N)=O)cc3)n2)c1 the results were EBNA-1 inhibitor inactive, ZTA counter inactive, LYPLA1 counter inactive, GSTO1 inh inactive, PAD4 FP inh inactive and LYPLA2 counter inactive.
For CCC1(C)Cc2c(sc3nnn(CC(=O)Nc4ccccc4)c(=O)c23)CO1 (stereo not drawn) the results were EBNA-1 inhibitor inactive, ZTA counter inactive, LYPLA1 counter inactive, GSTO1 inh inactive, PAD4 FP inh inactive, LYPLA2 counter 39 and LYPLA2 conf 38.
`CN(c1ccccc1)S(=O)(=O)c1cccc(NS(=O)(=O)c2cccc(C(=O)O)c2)c1` gave ZTA counter inactive, LYPLA1 counter inactive, PAD4 FP inh inactive and LYPLA2 counter inactive.
